# The supplement of paper PMC6555819
# Tested on: PPARg:RXRa IVT, anti-PPARg (NR concentration 270 nM, RXRa partner concentration 90 nM)
# Assay: PBM binding z-score (relative to random genomic background probes); higher = stronger binding; sequences stand for … in GC…GCGATTGACAGCGTAGAATGAAGG
# Summary of the method: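 Regression normalization was applied to scanned fluorescence from custom Agilent 4×180K protein-binding microarrays. Before scanning, arrays were incubated 1 h with ligand-free nuclear receptor dimers, and binding was detected with antibodies against each partner (one per run). Binding z-scores use the random background probes as reference.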
row,Sequence,PBM binding z-score
1,CCACGGAGGACAGAAGGTCAGAGCTGTCCGCTTT,0.519
2,ATCTCGAGGTAAAGTTCAGTGAAAGATCGATAGA,1.24
3,CCAGACAGGTGTAAGGTAACTCAGTCTGGTACGC,-0.31
4,CGAACTAGGTCATCCAGGACAGTGTATACATTGA,8.01
5,CGAACTAGGTCATCCAGGGCAGTGAATACATTGA,8.48
6,GCTTTCGGGTCAAAGGTTATAGCATGAATAGAAT,5.81
7,GCGACTGGGGTAAAGCAGGTTACCATAAGGTTGG,2.74
8,AGAATGAGGTTATGAAGATCAGGGAATTGCGGTC,2.45
9,GGAACGAGGGAAAAGTTGATAGCATCTGTCGACG,0.0196
10,ATATGTAGGTTAGCTGGGTTCATTCAGACTAGGC,6.16
11,AGAATGAGGTTATAAGTAGATCAGGGAAGAAAGT,2.5
12,TCTAGCAGGCCAAAGGGTCACTCAAGAGGTACGG,2.45
13,GCGACTGGGGCAAAGCAAGTTACCATAAGGTTGG,3.4
14,GTACCAAGGTGAATAGGACGTTGATGAGTAGGCG,1.93
15,TCAAGTAGGTTACCAATGGGGCATTCAGCTTTCT,5.24
16,TCATATAGGTACTACAGGTGAAAGTCGGCATCTA,1.16
17,TCATATAAGTAAACAGGTGAAAGTCCGTAAGTTA,1.31
18,TCATGTAGGTAAATGCTAGGTGAAAGTCCGATCT,3.44
19,CCTTACGGGTCACGAGGTTATAGGACGACGAGCG,5.38
20,ATATCAAGGTGATCGTGAGGTCGTTGATACTAAC,2.27

row,Sequence,PBM binding z-score
1,TAGCCTAGGTCATGCGGGCCACTATAGTGTCGGC,3.38
2,GTACCAAGGTGAAGAGGTCGTTGATGAGTAGGCG,2.51
3,CCTAGTTGGTCAAAGTCACACACGCTATAGGTAC,1.52
4,TCTTGTAGATCAAGCACGTTAAGAAAGCCTGAGT,0.108
5,TTACCAAGGTGAGAGGTCGTTGATGCACGCCTTG,4.04
6,TCTTGTAGATCAAAGGCTAAGAAAGCCGAAGCCT,1.23
7,TAGCCTAGGTCAGAACGGGCCAGTATACGCTATA,1.5
8,ATCGAAAGGTCGAAGGCGAGTATACCCACCCGAA,1.19
9,CCTAGCAAGCCAATCTGGGTCACTCAAGGCTTGA,4.86
10,CCGAGTTGGTCAGGAGGTCACACACCGGATATGA,2.61
11,AGAGACAGGTGAGTGAAGGTAACTCAGCTGGACG,0.599
12,GCTCGGCGGACAAGGTCAGAGCTTTGTCCGTAGA,0.128
13,ACTAGCAGGCCAAGTTTGGGCCACTCAAACAAAG,0.241
14,ACTAGCAGGCCAAGTTTGGGTCACTCAGACAAAG,1.1
15,CCTTACGGGTCACTCCAGGGTATAGCATCGGAGT,3.17
16,GGAACGAGGGCAATTTGATAGCAGAGTTTGATGG,2.2
17,CGTCCAAGGTCATAGGAGGTCAGTTAAGACAGAT,4.5
18,CGTCCAAGGTGAGCAGGTCAGTGAAAGCGACGTG,2.14
19,GCTAGTTGGTCAGTAAAAGGTCACACATCGGTCG,2.98
